Whole data set: some 33,000 sequences, median “E-score (-0.5 to 0.5)” near -0.032, cut for the highest 2% near 0.36. For the sample, the highest values were picked, then their nearest neighbours and some sequences at random.
target: T1, Sko1 (UniProt Q02100); experiment: PBM E-score (8-mer binding enrichment) (E-score (-0.5 to 0.5)); higher = stronger / more preferred TF binding; conditions: protein concentration: 200 nM; construct: GST-full length
T1 sequence: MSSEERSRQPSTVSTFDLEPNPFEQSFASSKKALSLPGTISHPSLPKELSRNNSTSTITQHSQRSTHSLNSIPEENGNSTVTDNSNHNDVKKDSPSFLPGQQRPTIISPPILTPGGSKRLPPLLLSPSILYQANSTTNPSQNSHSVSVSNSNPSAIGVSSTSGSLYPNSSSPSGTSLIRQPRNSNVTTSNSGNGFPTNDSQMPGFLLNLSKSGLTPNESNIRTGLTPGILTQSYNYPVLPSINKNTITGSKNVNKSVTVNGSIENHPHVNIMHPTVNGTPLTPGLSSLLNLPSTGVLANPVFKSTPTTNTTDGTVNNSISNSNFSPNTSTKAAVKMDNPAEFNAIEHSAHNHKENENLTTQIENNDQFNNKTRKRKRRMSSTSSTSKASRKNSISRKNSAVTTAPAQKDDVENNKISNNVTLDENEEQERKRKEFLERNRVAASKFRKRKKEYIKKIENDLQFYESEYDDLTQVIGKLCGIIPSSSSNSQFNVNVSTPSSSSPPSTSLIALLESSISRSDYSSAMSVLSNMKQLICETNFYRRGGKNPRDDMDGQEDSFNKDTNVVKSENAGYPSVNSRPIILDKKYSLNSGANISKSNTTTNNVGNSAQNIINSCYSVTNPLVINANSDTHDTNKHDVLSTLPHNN
Method in brief: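 Using PURExpress in vitro transcription/translation, GST-tagged yeast transcription factors were made in full-length or DNA-binding-domain form. These were applied at about 100-200 nM to double-stranded universal all-10-mer Agilent arrays, and bound protein was detected with fluorescent anti-GST. Scans were normalised with masliner before the Universal PBM Analysis Suite assigned E-scores to ungapped eight-base words pooled with their reverse complements.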

Row | Sequence | PBM E-score
1 | TCGTAACA | 0.275
2 | GGTAACGA | 0.0123
3 | AAACGTTG | 0.112
4 | GTCCGTAA | 0.00251
5 | AAATCATA | 0.204
6 | AAAATGAT | 0.246
7 | GAGGGCGA | -0.265
8 | ACTATGAC | 0.342
9 | AAGTTTTA | 0.142
10 | TGAGTACA | -0.0184
11 | ATTACGCA | 0.47
12 | CACGTATG | 0.426
13 | ACGTCGAA | 0.292
14 | GACTTTGC | -0.117
15 | CGTAAAAG | 0.288
16 | ACGTGAGT | 0.331
17 | AGTCACTC | -0.0377
18 | ACATACGT | 0.459
19 | CGCACGCA | 0.211
20 | ACACGTGC | 0.346
21 | CGTTACGA | 0.349
22 | GGCCATCA | -0.165
23 | GCATCGCA | -0.35
24 | ATCCGTAC | 0.151
25 | CTTCTCAA | -0.04

Row | Sequence | PBM E-score
26 | CGTGGCGA | 0.0528
27 | ACGTGAGG | 0.276
28 | GTTGCACA | 0.0444
29 | CATCATAC | 0.377
30 | AAGTAGCT | 0.0695
31 | AGTCGTCC | -0.114
32 | CTACGCAC | 0.315
33 | CGCTGTCC | -0.0275
34 | AGTATTTC | 0.108
35 | GTACGGTA | 0.207
36 | ACACGTGA | 0.415
37 | GTCTCAAA | -0.0308
38 | CGCACTGA | 0.0222
39 | CGATTACA | 0.106
40 | CGTCGTCA | 0.362
41 | ACGAGTCC | -0.0325
42 | CAACGTAA | 0.447
43 | CGTCACCA | 0.447
44 | GGACGCAA | 0.164
45 | ACTAACAG | 0.0358
46 | CCGTAGTA | -0.0427
47 | AAGATCGT | 0.0795
48 | ACCGCTTA | -0.00218
49 | AACGAAAT | 0.261
50 | AGGACGCC | -0.21

Row | Sequence | PBM E-score
51 | ATGGGCAA | -0.138
52 | CTGCGTAA | 0.397
53 | ACATAGGG | -0.181
54 | AAGAAGGT | -0.0729
55 | GGTAATAC | 0.178
56 | ATACGTGG | 0.429
57 | AAGACGCC | -0.165
58 | AAGTACCG | -0.032
59 | ATGTCAAT | 0.226
60 | ACGTAGAC | 0.415
61 | CTTATGAA | -0.0245
62 | TACGCACA | 0.401
63 | GTCATCAA | 0.33
64 | GTACGTTA | 0.395
65 | CATACTCA | 0.0384
66 | AAACAGCT | -0.0726
67 | ACGTATCT | 0.419
68 | CGGGGCGC | -0.313
69 | GAACTCTA | -0.0173
70 | CCACGTGG | 0.177
71 | GTACCTGA | 0.16
72 | GGTAATCA | 0.0412
73 | CGTCAGGC | 0.272
74 | CCGTACTA | 0.00949
75 | ACGTGATC | 0.432

Row | Sequence | PBM E-score
76 | AGTCATCA | -0.103
77 | GTAACTGA | 0.126
78 | TACGTGAA | 0.425
79 | AACCATAT | 0.119
80 | CAGTCATA | 0.0103
81 | ACCGTCAG | -0.0341
82 | GGTCACGA | -0.0631
83 | CGTACATC | 0.244
84 | CAACGTGA | 0.182
85 | GGGCAGAC | -0.242
86 | CGTATACG | 0.393
87 | ATCGTATA | 0.197
88 | GCACCGCC | -0.218
89 | CAGAAGAA | 0.0487
90 | GCGTACGA | 0.238
91 | CCCACGCA | 0.109
92 | AACGTATG | 0.431
93 | TGTAATAA | 0.28
94 | ATTACGAC | 0.396
95 | GACATCAA | 0.275
96 | ATAACGAA | 0.268
97 | AACACGTC | 0.401
98 | AAGTGTAT | 0.0856
99 | AGCTCAAA | 0.0839
100 | CCGTCGTC | -0.0549

Row | Sequence | PBM E-score
101 | GTTACATA | 0.251
102 | CTTCGTCC | -0.226
103 | ACGTATGC | 0.458
104 | GGGGCGAC | -0.228
105 | CTACATAA | 0.194
106 | ACGTCAGT | 0.469
107 | GCTCTAAA | 0.0432
108 | AGAGGTAG | -0.178
109 | CGCATACG | 0.378
110 | AAAAGAAT | 0.115
111 | ATTACAAA | 0.234
112 | AGCACATA | 0.0436
113 | TCGTACGA | 0.282
114 | AACGTTCT | 0.167
115 | AAATACGA | 0.302
116 | CCTCAGAG | -0.374
117 | CCTAGGCA | -0.257
118 | ACAATACG | 0.386
119 | GGTCAGGA | -0.245
120 | CAACATTC | -0.167
121 | ATACGTAC | 0.473
122 | CCAGTGGG | -0.107
123 | GGGTCAGA | -0.219
124 | TACACCGA | -0.177
125 | ATACGTAT | 0.487

Row | Sequence | PBM E-score
126 | CCCTATGA | 0.0198
127 | AGACGTCC | 0.281
128 | AGAGCAGC | -0.173
129 | CATCGTCA | 0.395
130 | ATCCGTCG | -0.197
131 | AACTACGT | 0.455
132 | CTACATCA | 0.375
133 | AAATTGAG | -0.0473
134 | CACGTGAG | 0.344
135 | ATGACTCC | -0.00531
136 | GTGAGCCA | -0.0673
137 | GTACGCAA | 0.399
138 | AACGTAAG | 0.397
139 | ACCACGAA | 0.131
140 | ACCCACGT | 0.374
141 | CTGTGCTC | 0.0303
142 | GTACGTAA | 0.487
143 | GCAAAGAC | 0.00382
144 | ATAATCTA | 0.189
145 | ATAAATAC | 0.23
146 | AAAGACGA | 0.172
147 | ATCGTACG | 0.282
148 | ATGGAGGG | -0.334
149 | GACGTTAC | 0.365
150 | GCTCGTAA | 0.231

Row | Sequence | PBM E-score
151 | GGCTGGCA | -0.303
152 | CGAGTGGA | -0.154
153 | AACTCACC | -0.0504
154 | AAGACCCC | -0.274
155 | AAGTAACT | 0.153
156 | ATGATCTG | 0.151
157 | ACATCACA | 0.313
158 | ACACTACA | 0.167
159 | CATTTTCC | 0.122
160 | ATCATGAA | 0.126
161 | AGAGCGAT | -0.16
162 | CCGTGTAG | -0.181
163 | CACGCAAA | 0.26
164 | GTTACGCA | 0.417
165 | ACGGAAAT | 0.226
166 | CGTAGCAC | 0.295
167 | ACAATACA | 0.0868
168 | CAATAGTC | -0.085
169 | CCCAATAC | 0.0194
170 | CCTGCGTC | 0.122
171 | ACGTGTGC | 0.388
172 | ATAATACC | 0.138

— the supplement of paper PMC3334620
